# In PubChem BioAssay AID488890 (Southern Research Specialized Biocontainment Screening …, 2010):
# Screen size: about 320,000 compounds; about 1,300 (0.41%) were called active. Not shown: some 3% with an inconclusive outcome. How the calls were made is not given here. The list is a sample of the results. Entries with a potency or affinity are not part of this list.
# Assay: growth inhibition of non-replicating M. tuberculosis (AID 488890);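 further: plate controls were DMSO cells for no effect and high antibiotic wells for full effect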
# Details: Mycobacterium tuberculosis non-replicating, at 25 µM, stronger effect = higher value
row,SMILES,inhibition [%]
1,Cc1nc2c(sc3nc4c(cc32)COC(C)(C)C4)c(=O)n1Cc1ccccc1,8.21
2,CCNC(=O)OCC12CC3CC(CC(C3)C1)C2,77
3,CCCNC(=O)OCCC12CC3CC(CC(C3)C1)C2,69.4
4,COc1ccc(Cl)c2sc(N(CCN(C)C)C(=O)CCS(=O)(=O)c3ccc(C)cc3)nc12,26.4
5,O=C(NCC1CCCN(C(=O)c2cccnc2)C1)c1ccc(-c2ccccc2)cc1 (stereo not given),-2.83
6,O=[N+]([O-])c1ccc(Nc2ccc(Cl)cc2)nc1,16.9
7,O=C(O)c1ccc(Nc2ncc([N+](=O)[O-])cc2[N+](=O)[O-])cc1,5.68
8,COc1ccc(CCNC(=O)c2ccc(S(=O)(=O)N(C)c3ccccc3)cc2)cc1OC,-1.9
9,O=C(CC1CCCC1)Nc1cc(C(F)(F)F)ccc1-n1cncn1,12.3
10,c1ccc(Nc2ccccc2Nc2ccccn2)nc1,0.46
11,c1ccc(Nc2ccccn2)nc1,3.72
12,COc1ccccc1NC(=O)c1ccc(-c2ccccc2[N+](=O)[O-])o1,25
13,Cc1ccc(CNC(=O)c2ccc(Br)o2)cc1,71.9
14,O=C(NCc1cccnc1)c1ccc([N+](=O)[O-])o1,62.8
15,COc1cc(NC(=O)c2ccc([N+](=O)[O-])o2)ccc1NC(=O)c1ccco1,66.5
16,Cc1cccc(NC(=O)c2cccc(Cn3cc(Br)c([N+](=O)[O-])n3)c2)c1C,-0.16
17,Cc1cccc(NC(=O)c2ccco2)c1C,-14.2
18,Cc1cccc(NC(=O)COC(=O)c2ccc([N+](=O)[O-])o2)c1C,61.9
19,Cc1ccccc1Cn1nnc(C(=O)Nc2cccc(C)c2C)c1N,26
20,O=C(NCc1ccccc1)c1cc[n+](Cc2ccccc2)cc1,-1.18
21,Cc1ccc(C(C)(C)NC(=O)C2CCC(=O)N(C3CCCCCC3)C2)cc1 (stereo not given),8.48
22,Cc1ccccc1CC(=O)N1CCN(S(=O)(=O)c2cccs2)CC1,-18.2
23,O=C(Cc1ccccc1)NC(c1ccco1)c1c(O)ccc2ccccc12 (stereo not given),11.6

row,SMILES,inhibition [%]
1,O=C(NCc1ccccc1)C1=C[C@@H](c2csc3ccccc23)C[C@@H](OCCCCO)O1,-6.19
2,NC(=O)c1cc(S(=O)(=O)N2CC=C(c3ccccc3)CC2)cs1,-1.59
3,N#CCc1ccc(NC(=O)CSc2nnc(C3CC3)n2C2CC2)cc1,-7.07
4,CC(=O)OCC(=O)Nc1ccc(SC(F)F)cc1,-17.3
5,COc1ccc(CNC(=O)N2CCN(c3cccc(C)c3C)CC2)cc1OC,47.1
6,Cc1ccc2nc(-c3ccncc3)cc(C(=O)N3CCC4(CC3)OCCO4)c2c1,8.38
7,O=C(CSc1ncn(-c2ccccc2)n1)Nc1nccs1,12.5
8,Cc1cc(OC2CCCCC2)nc(-c2ccccc2O)n1,0.01
9,C=C1CCC[C@]2(C)C[C@H]3OC(=O)C(CNC(CC)CO)[C@H]3CC12 (stereo not given in full),34.3
10,O=C(Nc1nccs1)c1ccc(N2C(=O)C3CCCCC3C2=O)cc1 (stereo not given),6.17
11,O=C(NC12CC3CC(CC(C3)C1)C2)c1ccc(-c2ccc(Cl)cc2)o1,64.3
12,O=C(Nc1cccc(NC(=O)c2ccccc2Cl)c1)c1ccc([N+](=O)[O-])o1,8.06
13,O=C(COC(=O)c1ccc([N+](=O)[O-])o1)Nc1cccc2ccccc12,71.3
14,Cc1cc(C)nc(NC(=O)c2ccc([N+](=O)[O-])o2)n1,70.5
15,O=C(NC12CC3CC(CC(C3)C1)C2)c1ccc([N+](=O)[O-])cc1,74.3
16,O=C(Nc1ccc(Cc2ccncc2)cc1)c1ccc(Br)o1,-2.73
17,Cc1c([N+](=O)[O-])cc(C(=O)Nc2ccc(Cc3ccncc3)cc2)cc1[N+](=O)[O-],59.9
18,Cc1ccc(C(=O)Nc2cccc3ccccc23)o1,26.4
19,O=C(NCCCN1CCN(CCCNC(=O)c2cccc(Cl)c2)CC1)c1cccc(Cl)c1,43.3
20,CCOc1ccc(NC(=O)CN(C)C(=O)c2ccc(C)o2)cc1OCC,-1.16
21,Cc1ccc(-c2cc(C(=O)Nc3cccnc3)[nH]n2)c(O)c1C,3.48
22,CC(C)NC(=O)CCn1nc(-c2ccc(Cl)cc2)c2ccccc2c1=O,10
23,FC(F)(F)c1cc(-c2ccco2)nc(N2CCN(c3ccccc3)CC2)n1,-1.1

row,SMILES,inhibition [%]
1,O=C(CCNC(=O)c1ccc(Br)cc1)NCc1ccco1,6.14
2,CC(=O)c1cccc(S(=O)(=O)NCCC(=O)O)c1,-0.2
3,Cc1cc(C)c2nc(NC(=O)c3ccc([N+](=O)[O-])o3)sc2c1,62.3
4,O=C(Nc1ccccc1N1CCOCC1)c1ccc([N+](=O)[O-])o1,67.3
5,NS(=O)(=O)c1ccc(O)c(NC(=O)c2ccc([N+](=O)[O-])o2)c1,76.7
6,CN1CCN(c2ccccc2NC(=O)c2ccc([N+](=O)[O-])o2)CC1,44.3
7,CCn1ncc(Br)c1C(=O)Nc1cc(C)cc(C)c1,-11
8,C=C1CCC2[C@](C)(CO)[C@H](O)CC[C@@]2(C)[C@@H]1/C=C/C1=CCOC1=O (stereo not given in full),-9.71
9,CC(C)c1ccc(C(C(=O)NC2CCCC2)N(C(=O)CNC(=O)c2ccco2)c2cccnc2)cc1 (stereo not given),-5.98
10,O=C(NS(=O)(=O)Nc1ccccc1)C1=C(N2CCCC2)COC1=O,12.7
11,CCOC(=O)N1CCN(C(=O)CSc2nc3c([nH]c4ccccc43)c(=O)n2CCOC)CC1,-12.8
12,COC(=O)c1nn(-c2cccc(C)c2)c2nnc(Cc3ccc(C)cc3)c(=O)n12,-0.72
13,COc1ccc(NC(=O)N2CCCC2C(=O)NC2CCCC2)cc1 (stereo not given),-20.1
14,COc1ccccc1N1CCN(C(=O)C2CC=CCC2C(=O)O)CC1 (stereo not given),-0.47
15,COc1cccc2c1OCC(C(=O)O)C2 (stereo not given),-4.89
16,CCOC(=O)C1CCN(C(=O)c2ccc3c(=O)n4c(nc3c2)CCCCC4)CC1,-14.7
17,O=Nc1c(-c2ccccc2)[nH]n(-c2ccccc2)c1=O,63
18,Cn1nc(-c2ccccc2)c(/C=N/O)c1Cl,-12.1
19,Cc1sc2ncnc(N3CCCCC3C)c2c1C (stereo not given),32.6
20,CCOc1ccc(S(=O)(=O)N2CCCC(C(=O)NCc3ccccc3)C2)cc1 (stereo not given),-11.6
21,CN(C)C=NC(=O)c1cn(-c2ccc(F)cc2)c(=O)c2ccccc12,-9.03
22,O=C(N/N=C/C=C\c1ccccc1[N+](=O)[O-])c1cccnc1,-10.7
23,COc1ccccc1/C=C/C=N/NC(=O)c1ccccn1,70.9

row,SMILES,inhibition [%]
1,O=C(N/N=C/c1ccco1)c1ccncc1,54.4
2,O=C(N/N=C/C=C/c1ccccc1)c1cnccn1,15.9
3,O=C(N/N=C/C=C\c1ccccc1)c1cnccn1,11.4
4,O=C(N/N=C/C=C/c1ccccc1[N+](=O)[O-])c1cccnc1,-8
5,COc1ccccc1/C=C/C=N/NC(=O)c1cnccn1,5.21
6,O=C(N/N=C/C=C/c1ccco1)c1cnccn1,-12.5
7,COc1ccc(CNC(=O)c2ccc[nH]2)cc1,34.3
8,CC(=O)N1CCN(c2ccc(NC(=O)c3ccc4c(c3)OCCO4)cc2Cl)CC1,27.7
9,Cc1cccc(OCC(=O)OC(C)C(=O)Nc2ccc(S(=O)(=O)N3CCCCC3)cc2)c1 (stereo not given),17.6
10,C=C(C)CSc1nnc(-c2cc(OC)c(OC)c(OC)c2)n1N,-11
11,COc1ccc(C2=NN(C(=O)CN3CCCC3)C(c3ccc(OC)cc3)C2)cc1 (stereo not given),-5.46
12,C/C=C/C=N\NC(=O)c1ccncc1,57.5
13,O=C(O)CC/C(=N\NC(=O)c1ccncc1)c1ccccc1,37.3
14,C/C(=N/NC(=O)c1ccncc1)c1ccccc1,49.1
15,CC1(C)OC(c2ccccc2)=C/C(=C/C=Nc2ccccc2)O1,14.4
16,Cc1ccccc1N=C/C=C1/C=C(c2ccccc2)OC(C)(C)O1,32.8
17,O=C(N/N=C/c1ccncc1)c1ccccc1,67.6
18,Cn1cc(C(=O)N/N=C/C=C/c2ccccc2)ccc1=O,-14.3
19,O=C(N/N=C/C=C/c1ccccc1)c1ccc(Br)cc1,-16.8
20,CCCOc1ccc(Cc2c(O)nc(SC)[nH]c2=O)cc1,8.21
21,CCC1(c2ccccc2)NC(=O)N(CC(=O)NC2CCCCCC2)C1=O (stereo not given),15.6
22,CCOC(=O)c1nn(-c2ccc(Cl)cc2C)ccc1=O,-14.1
23,Cc1c(C(=O)N(C)C)c2cc(Cl)ccc2n1O,8.07

row,SMILES,inhibition [%]
1,Cc1ccccc1NC(=O)OCc1ccccc1,71.6
2,COc1ccc(C(=O)COC(=O)c2ccc(-n3cnnn3)cc2)c(OC)c1,-4.6
3,COc1cccc(C(=O)Nc2ccccc2F)c1,-15.1
4,O=C(COC(=O)/C=C/c1ccco1)NCc1ccc(Cl)cc1,44.8
5,COc1ccccc1C(=O)OCCN=C1NS(=O)(=O)c2ccccc21,3.36
6,CC(/C=N/NC(=O)c1ccncc1)=C\c1ccccc1,56.6
7,O=C(N/N=C/C(Br)=C/c1ccccc1)c1cccnc1,56.4
8,Cc1ccc2nc(-c3ccccc3)oc(=O)c2c1,76.6
9,CCOc1ccc(-c2nnc(-c3ccccc3)o2)cc1,78.4
10,COc1ccc(-c2csc3nc(-c4ccc(C)cc4)oc(=O)c23)cc1OC,2
11,O=[N+]([O-])c1ccc(C=Nc2cccc3ccccc23)s1,68.5
12,CCOc1ccc(-c2cc(C(=O)O)c3ccccc3n2)cc1,0.34
13,COc1ccc(-n2c(/C=C/c3ccc(O)cc3)nc3ccccc3c2=O)cc1,20.1
14,COc1ccc(/C=C/c2cc(C(=O)O)c3ccccc3n2)cc1,3.28
15,O=c1oc(-c2cccc([N+](=O)[O-])c2)nc2ccccc12,67.8
16,O=S(=O)(Cc1ccccc1)N1CCCc2ccccc21,28.1
17,Cc1[nH]c2ccc(C(=O)NCCCN(C)C3CCCCC3)cc2c1C,7.44
18,Cc1sc2nc(SCC(=O)NCCOCCO)n(C)c(=O)c2c1C,-0.17
19,Cc1ccc(C(=O)NCC(=O)OCn2nnc3ccccc3c2=O)cc1,4.09
20,Cc1nn(Cc2ccccc2)c2c1C(c1ccc(Cl)cc1)C(C#N)=C(N)O2 (stereo not given),11.4
21,COC(=O)c1sccc1NC(=O)c1c(-c2ccccc2)noc1C,27.9
22,CC1CC(=O)Nc2ccccc2N1C(=O)CN1CCN(C=O)CC1 (stereo not given),4.41
23,c1ccc(C2C3=C(Nc4ncnn42)c2ccccc2CCC3)cc1 (stereo not given),9.65
